Residual activity data for seven compounds are collected here from ChEMBL document CHEMBL2218924, “A broad activity screen in support of a chemogenomic map for kinase signalling research and drug discovery” (Biochem J, 2013).

In assay [1] the target is T1, Serine/threonine-protein kinase BRSK1 (Homo sapiens) (UniProt Q8TDC3).
T1 sequence (whole entry): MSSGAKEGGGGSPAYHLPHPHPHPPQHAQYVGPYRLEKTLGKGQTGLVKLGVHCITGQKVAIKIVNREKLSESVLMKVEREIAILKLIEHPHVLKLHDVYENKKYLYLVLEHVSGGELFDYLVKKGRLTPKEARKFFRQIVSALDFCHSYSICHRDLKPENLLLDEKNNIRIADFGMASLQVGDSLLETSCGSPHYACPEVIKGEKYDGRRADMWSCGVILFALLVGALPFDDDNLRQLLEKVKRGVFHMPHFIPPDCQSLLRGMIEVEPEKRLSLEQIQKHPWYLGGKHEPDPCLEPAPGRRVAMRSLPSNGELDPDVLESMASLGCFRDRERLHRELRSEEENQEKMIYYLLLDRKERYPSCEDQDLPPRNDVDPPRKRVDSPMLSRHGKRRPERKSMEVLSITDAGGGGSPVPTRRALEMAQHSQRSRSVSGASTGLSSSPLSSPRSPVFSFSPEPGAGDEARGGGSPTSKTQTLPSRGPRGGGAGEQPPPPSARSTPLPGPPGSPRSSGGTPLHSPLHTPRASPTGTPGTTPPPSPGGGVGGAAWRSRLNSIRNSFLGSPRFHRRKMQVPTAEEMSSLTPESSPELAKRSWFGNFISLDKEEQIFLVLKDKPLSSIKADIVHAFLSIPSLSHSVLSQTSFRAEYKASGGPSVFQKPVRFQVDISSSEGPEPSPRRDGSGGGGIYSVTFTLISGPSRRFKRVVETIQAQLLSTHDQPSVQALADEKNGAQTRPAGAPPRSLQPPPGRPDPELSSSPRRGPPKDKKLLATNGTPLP
To be noted: at 1 µM.

The target in assay [2] is T1, Serine/threonine-protein kinase BRSK1 (Homo sapiens). To be noted: at 10 µM.
Assay [3] has as its target T2, Serine/threonine-protein kinase BRSK2 (Homo sapiens) (UniProt Q8IWQ3).
T2 sequence (whole entry): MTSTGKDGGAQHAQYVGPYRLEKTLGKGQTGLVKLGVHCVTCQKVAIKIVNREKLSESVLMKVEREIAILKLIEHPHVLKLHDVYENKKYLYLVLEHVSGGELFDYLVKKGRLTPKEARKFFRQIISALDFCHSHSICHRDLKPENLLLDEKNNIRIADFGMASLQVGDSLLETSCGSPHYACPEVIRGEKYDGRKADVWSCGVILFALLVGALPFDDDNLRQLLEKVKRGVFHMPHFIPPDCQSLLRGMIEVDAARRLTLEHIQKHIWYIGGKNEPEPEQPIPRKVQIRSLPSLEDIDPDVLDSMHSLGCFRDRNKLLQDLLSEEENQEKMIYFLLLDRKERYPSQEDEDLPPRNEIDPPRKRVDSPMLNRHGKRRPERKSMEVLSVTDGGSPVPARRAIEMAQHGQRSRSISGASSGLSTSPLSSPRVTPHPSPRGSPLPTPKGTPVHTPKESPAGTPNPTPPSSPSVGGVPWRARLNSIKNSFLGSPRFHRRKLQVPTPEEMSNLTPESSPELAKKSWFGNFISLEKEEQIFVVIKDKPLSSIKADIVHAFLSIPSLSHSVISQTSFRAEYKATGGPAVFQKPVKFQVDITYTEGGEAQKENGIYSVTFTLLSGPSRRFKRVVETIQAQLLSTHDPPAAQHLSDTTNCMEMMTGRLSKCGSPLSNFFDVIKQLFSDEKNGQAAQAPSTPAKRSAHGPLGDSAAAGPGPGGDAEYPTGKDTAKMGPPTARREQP
To be noted: at 1 µM.

In assay [4] the target is T2, Serine/threonine-protein kinase BRSK2 (Homo sapiens). The following applies: at 10 µM.
Assay [5] addresses T3, Cyclin-dependent kinase 1/cyclin B1 (Homo sapiens) (UniProt P06493+P14635). To be noted: at 1 µM.
Assay [6] deals with T3, Cyclin-dependent kinase 1/cyclin B1 (Homo sapiens). To be noted: at 10 µM.
Assay [7] deals with T4, Cyclin-dependent kinase 2/cyclin A (Homo sapiens) (UniProt P24941+P20248+P78396). To be noted: at 1 µM.
The target of assay [8] is T4, Cyclin-dependent kinase 2/cyclin A (Homo sapiens). To be noted: at 10 µM.
In assay [9] the target is T5, Cyclin-dependent kinase 2/cyclin E (Homo sapiens) (UniProt P24864+P24941+O96020). To be noted: at 1 µM.
Assay [10] concerns the target T5, Cyclin-dependent kinase 2/cyclin E (Homo sapiens). The following applies: at 10 µM.
Assay [11] concerns the target T6, CDK3/cyclin E (Homo sapiens) (UniProt P24864+O96020+Q00526). The following applies: at 1 µM.
The target of assay [12] is T6, CDK3/cyclin E (Homo sapiens). To be noted: at 10 µM.
Assay [13] concerns the target T7, Cyclin-dependent kinase 5/CDK5 activator 1 (Homo sapiens) (UniProt Q00535+Q15078). The following applies: at 1 µM.
For assay [14], the target named is T7, Cyclin-dependent kinase 5/CDK5 activator 1 (Homo sapiens). To be noted: at 10 µM.
Assay [15] has the same target. The following applies: at 1 µM. This is another data set of the same source.
For assay [16] the target is unchanged. To be noted: at 10 µM. This is another data set of the same source.
Assay [17] has as its target T8, CDK6/cyclin D3 (Homo sapiens) (UniProt P30281+Q00534). The following applies: at 1 µM.
The target in assay [18] is T8, CDK6/cyclin D3 (Homo sapiens). The following applies: at 10 µM.
In assay [19] the target is T9, Cyclin-dependent kinase 7/ cyclin H (Homo sapiens) (UniProt P51946+P50613). To be noted: at 1 µM.
The target of assay [20] is T9, Cyclin-dependent kinase 7/ cyclin H (Homo sapiens). To be noted: at 10 µM.

T6 sequence (O96020 whole entry, looked up): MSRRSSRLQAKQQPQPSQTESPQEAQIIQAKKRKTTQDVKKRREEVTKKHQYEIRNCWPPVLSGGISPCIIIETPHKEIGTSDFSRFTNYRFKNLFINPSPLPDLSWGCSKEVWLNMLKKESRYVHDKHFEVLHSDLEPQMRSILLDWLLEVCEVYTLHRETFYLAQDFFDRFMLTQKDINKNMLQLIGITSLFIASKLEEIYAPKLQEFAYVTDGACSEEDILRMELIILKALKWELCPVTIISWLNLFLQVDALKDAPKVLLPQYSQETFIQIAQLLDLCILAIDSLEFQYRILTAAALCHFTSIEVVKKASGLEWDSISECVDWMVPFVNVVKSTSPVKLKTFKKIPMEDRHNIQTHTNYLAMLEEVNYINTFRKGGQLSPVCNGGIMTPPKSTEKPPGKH
T6 sequence (P24864 whole entry, looked up): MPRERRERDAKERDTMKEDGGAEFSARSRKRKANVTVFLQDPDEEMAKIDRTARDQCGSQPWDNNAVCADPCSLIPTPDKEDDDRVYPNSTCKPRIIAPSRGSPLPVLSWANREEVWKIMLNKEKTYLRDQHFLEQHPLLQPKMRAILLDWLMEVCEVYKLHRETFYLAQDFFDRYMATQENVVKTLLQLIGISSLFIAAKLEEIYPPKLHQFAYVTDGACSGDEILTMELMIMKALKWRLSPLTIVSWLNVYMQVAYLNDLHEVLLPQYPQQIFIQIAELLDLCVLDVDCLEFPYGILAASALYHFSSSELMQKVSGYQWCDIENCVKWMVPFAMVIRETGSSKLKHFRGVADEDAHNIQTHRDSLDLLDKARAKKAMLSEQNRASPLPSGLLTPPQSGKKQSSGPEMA
T6 sequence (Q00526 whole entry, looked up): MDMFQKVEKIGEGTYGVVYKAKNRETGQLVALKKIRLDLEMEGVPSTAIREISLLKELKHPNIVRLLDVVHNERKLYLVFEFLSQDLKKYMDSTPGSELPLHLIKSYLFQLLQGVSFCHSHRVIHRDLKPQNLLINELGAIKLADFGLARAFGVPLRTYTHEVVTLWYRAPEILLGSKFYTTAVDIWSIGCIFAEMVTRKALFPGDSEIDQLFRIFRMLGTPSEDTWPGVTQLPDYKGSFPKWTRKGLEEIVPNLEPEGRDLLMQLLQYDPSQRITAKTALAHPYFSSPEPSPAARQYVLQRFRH
T3 sequence (P06493 whole entry, looked up): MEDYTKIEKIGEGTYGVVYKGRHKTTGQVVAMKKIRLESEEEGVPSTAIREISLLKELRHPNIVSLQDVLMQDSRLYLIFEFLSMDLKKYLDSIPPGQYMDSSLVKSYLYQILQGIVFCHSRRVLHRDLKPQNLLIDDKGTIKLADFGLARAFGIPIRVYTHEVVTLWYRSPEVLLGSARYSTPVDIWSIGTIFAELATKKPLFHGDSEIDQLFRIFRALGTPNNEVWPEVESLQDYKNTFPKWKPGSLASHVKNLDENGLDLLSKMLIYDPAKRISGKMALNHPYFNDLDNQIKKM
T3 sequence (P14635 whole entry, looked up): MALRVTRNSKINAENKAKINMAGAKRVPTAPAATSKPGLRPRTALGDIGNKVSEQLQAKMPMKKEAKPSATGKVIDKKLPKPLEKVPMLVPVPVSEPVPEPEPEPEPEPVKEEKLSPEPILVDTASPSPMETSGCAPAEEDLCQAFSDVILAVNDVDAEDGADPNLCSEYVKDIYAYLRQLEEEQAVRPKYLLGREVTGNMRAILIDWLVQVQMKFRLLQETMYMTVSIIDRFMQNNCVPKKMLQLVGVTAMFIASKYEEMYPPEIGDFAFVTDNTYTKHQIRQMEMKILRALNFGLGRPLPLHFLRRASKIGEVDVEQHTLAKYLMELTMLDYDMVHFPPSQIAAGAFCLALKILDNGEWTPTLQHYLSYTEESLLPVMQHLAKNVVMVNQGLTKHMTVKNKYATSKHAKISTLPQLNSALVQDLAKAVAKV

Take `Cc1ccc(NC2=CC(=O)c3sc(C)nc3C2=O)cc1`: the residual activity came out at 101% in assay [1]; 105% in assay [2]; 110% in [3]; 97% in assay [4]; 101% in assay [5]; 106% in assay [6]. For the same compound, the residual activity in [7] was 91%; in assay [8] it was 91%; in [9], 97%; in assay [10] it was 91%; in assay [11] it was 92%; in assay [12], 95%. The residual activity in assay [13] turned out to be 102%; in [14], 97%; in [15] it was 107%; in assay [16], 87%; in [17], 91%; in [18], 85%. Also, the residual activity in [19] was 97%; in assay [20] it was 85%.

Consider `O=C1Nc2cc(Br)ccc2/C1=C1/Nc2ccccc2/C1=N\O`, for which the residual activity in assay [1] came out at 33%; in assay [2] it was 12%; in assay [3] it was 4%; in assay [4] it was 6%; in assay [5], 54%; in assay [6], 12%. Further, the residual activity in assay [7] was determined as 37%; in assay [8], 38%; in assay [9], 3%; in assay [10], 7%; in assay [11], 0%; in assay [12] it was 1%. In addition, the residual activity is 6% in assay [13]; 10% in assay [14]; 2% in assay [15]; 9% in assay [16]; 40% in assay [17]; 5% in [18]. In addition, the residual activity in assay [19] worked out at 34%; in [20], 13%.

For `CC(=O)O/N=C1\C(=C2\C(=O)Nc3cc(Br)ccc32)Nc2ccccc21`, the residual activity amounted to 48% in [1]; 24% in assay [2]; 52% in assay [3]; 21% in [4]; 90% in assay [5]; 34% in [6]. Besides, the residual activity in [7] is 60%; in assay [8] it was 24%; in [9] it was 42%; in assay [10] it was 9%; in [11], 12%; in [12] it was 2%. The residual activity in [13] turned out to be 35%; in assay [14] it was 10%; in [15], 60%; in assay [16], 9%; in [17], 91%; in [18] it was 54%. The residual activity in assay [19] amounted to 78%; in assay [20] it was 45%.

For the compound `NC(=O)c1ccc2[nH]c(-c3ccc(Oc4ccc(Cl)cc4)cc3)nc2c1`, the residual activity in [1] amounted to 83%; in assay [2] it was 81%; in [3], 116%; in [4] it was 88%; in assay [5], 93%; in assay [6], 56%. The residual activity in [7] stood at 82%; in [8], 83%; in [9], 91%; in assay [10] it was 87%; in assay [11], 87%; in assay [12], 80%. The residual activity in assay [13] was 68%; in [14] it was 31%; in assay [15] it was 83%; in assay [16] it was 55%; in assay [17] it was 93%; in assay [18] it was 82%. In addition, the residual activity in [19] is 99%; in [20], 98%.

Take `COc1cc2ncnc(Nc3ccc(NC(=O)c4ccccc4)cc3)c2cc1OC`: the residual activity in assay [1] was 67%; in [2] it was 63%; in assay [4], 99%; in assay [6], 101%; in assay [7], 144%; in [8] it was 93%. Besides, the residual activity in assay [9] stood at 104%; in assay [10], 104%; in [11], 107%; in assay [12], 97%; in assay [13] it was 105%; in assay [14] it was 99%. Besides, the residual activity in [15] came out at 101%; in assay [16], 101%; in [17] it was 111%; in [18] it was 102%; in assay [19], 97%; in assay [20], 102%.

Regarding `N#C/C(=C(\N)Sc1ccc(N)cc1)c1ccccc1C(F)(F)F`, the residual activity in assay [1] was 85%; in [2], 74%; in assay [3], 105%; in [4] it was 103%; in [5], 104%; in assay [6], 96%. Besides, the residual activity in [7] worked out at 86%; in assay [9] it was 97%; in assay [10] it was 102%; in [11] it was 96%; in assay [12], 86%; in assay [13] it was 90%. The residual activity in assay [14] was 92%; in assay [15], 110%; in assay [16] it was 100%; in [17] it was 98%; in assay [18], 88%; in assay [19], 102%. In assay [20], the residual activity is 94%.

Regarding `N#CC(C#N)=C(N)/C(C#N)=C/c1ccc(O)cc1`, the residual activity was 124% in [7]; 88% in assay [8]; 94% in assay [11]; 89% in assay [12]; 83% in assay [14]; 117% in assay [16]. For the same compound, the residual activity in assay [17] came to 98%; in assay [18], 87%; in assay [19] it was 96%; in [20], 90%.
